Shown are actives, neighbours in structure and some others; about 7.9% of the full set was active somewhere.
KB-V1 cytotox: kills drug-selected multidrug resistant KB-V1 cells | KB-V1 MDR cells viability, CellTiter-Glo, 72 h | Potency, µM (series often up to 46.1 µM), usual class: cytotoxic | 3.4% of 400,000 active; also: % is scaled to controls: 0 for no effect and ±100 for the full control effect; nearly all actives have a fitted effect of over 60% in size
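Readout: CellTiter-Glo luminescence, 10 min after addition. Cells: KB-V1 MDR subline, 72 h at 37 degrees C with compound. Analysis: corrected, normalized data fitted to concentration-effect curves.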
SW480 rereplic: induces DNA re-replication in SW480 colon adenocarcinoma cells; SW480 DNA re-replication, Hoechst DNA content imaging, 48 h; Potency, µM (highest dose often 46.1 µM), for the others: top-dose re-replication activation, most hits filed as activators; 1.8% of 340,000 active; also: % of control where 0% means no effect; nearly all actives have a fitted effect of over 55% in size
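Cells (250 per well) received 23 nL compound or DMSO by pin tool and were kept 48 hr at 37 C, 5% CO2. Nuclei were then stained with Hoechst for 40 min and scanned for DNA content.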
HT1080NT lethal: kills 2HG-producing HT-1080-NT fibrosarcoma cells; 1.6% of 360,000 active; HT-1080-NT fibrosarcoma viability, CellTiter-Glo ATP luminescence, 48 h; Potency, µM (doses to about 46.1 µM), for the others: at the highest dose activity, negative = less viability, hits mostly cytotoxic;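 also: NT is the 2HG producing partner of a matched IDH1 knockdown line; 0% = DMSO-treated cells and -100% = media-only wells without cells; nearly all actives have a fitted effect of over 55% in size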
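750 cells/well, RPMI + 5% FBS; 2 h settle, compound pin-transfer, 48 h at 37 degrees C. CellTiter-Glo 10 min RT, luminescence. Normalized to DMSO and media-only wells.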
HT1080 IDH1KD tx: kills HT-1080 cells with IDH1 knockdown. HT-1080 IDH1 knockdown viability, ATP luminescence, 48 h. Potency, µM (series often up to 46.1 µM), inactives show at the top dose activity, negative = toxicity, hits mostly cytotoxic. 2% of 360,000 active. AID 686971;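 also: 0% = DMSO wells and -100% = cell-free medium wells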
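Using the IDH1-knockdown HT-1080 line run in the same batch and compound series as the NT line, viability after 48 h at 37 °C was determined by CellTiter-Glo luminescence and expressed as % activity.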
KB-3-1 tox: KB-3-1 parental cell cytotoxicity; KB-3-1 viability, CellTiter-Glo ATP luminescence, 72 h; Potency, µM (highest dose often 46.1 µM), hits mostly cytotoxic; 1.4% of 400,000 active; AID 1347075; also: % is scaled to controls: 0 for no effect and ±100 for the full control effect; nearly all actives have a fitted effect of over 60% in size
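KB-3-1 cells, DMEM (no phenol red) + 10% FBS; compound by pin transfer, 72 h, 37 °C. Readout: CellTiter-Glo luminescence after 10 min. Data normalized, curve-fitted.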
MCF10A rereplic: inducers of DNA re-replication in MCF 10A breast cells | MCF 10A DNA re-replication, Hoechst nuclear intensity, 48 h | Potency, µM (top dose mostly 46.1 µM), for the others: at the highest dose activity, positive = re-replication, hits mostly activators | 2.9% of 350,000 active; also: % of control where 0% means no effect; nearly all actives have a fitted effect of over 50% in size
* hit, by the source's call; i = inactive; ? = inconclusive; · = no result given; [ ] = remark or other dose. Calls follow the shape of the dose curve; as a rule, active = well fitted curve in the direction sought with a large enough effect; inconclusive = small, poorly fitted or top-dose-only effect, or another doubt; inactive = no such curve, though single readings can be large; an effect the other way counts as inactive or inconclusive. Potency is read from the fitted curve at half-maximal effect.

SMILES	KB-V1 cytotox	SW480 rereplic	HT1080NT lethal	HT1080 IDH1KD tx	KB-3-1 tox	MCF10A rereplic
Cc1ccc(-c2noc(CC(=O)c3ccc([N+](=O)[O-])cc3)n2)cc1	16.4µM*	-2.0%	0.0%	-0.1%	i	11.2%
COc1ccc(/C=C2\C(=O)NC(=O)c3ccccc32)cc1OC	i	?	0.2%	11.8%	i	?
CCCc1sc(N/N=C/c2ccccn2)nc1-c1ccc(F)cc1	10.3µM*	-5.8%	2.82µM*	3.16µM*	?	-0.3%
CCCCc1c(C)c2ccc(OC)c(/C(C)=N\O)c2oc1=O	5.8µM*	-51.0%	8.4%	6.8%	?	-2.1%
CC(C)CCN1CC(O)=C(c2nc3ccccc3[nH]2)C1=N	10.3µM*	16.8%	-3.5%	-8.5%	i	22.5%
Cc1c(C(=O)NN)nn(-c2ccc(F)cc2)c(=O)c1C#N	i	-6.5%	-14.3%	-15.8%	i	-0.6%
CC(C)C(C)NC(=O)COc1ccc(S(=O)(=O)N2CCOCC2)cc1Cl (stereo not given)	?	?	0.8%	3.4%	i	0.581µM*
COc1ccc(OC)c(/C=C/c2ccccc2)c1	i	·	·	·	?	·
O=C(Cc1ccccc1[N+](=O)[O-])NC1CCN(Cc2ccccc2)CC1	i	-36.7%	-14.1%	-5.3%	i	5.4%
Cc1cc(N/N=C/c2ccc(Cl)cc2Cl)nc(NCc2ccccc2)n1	8.2µM*	?	-10.6%	?	i	?
CCn1cc([N+](=O)[O-])c(C(=O)Nc2nc(-c3ccc(C)c(C)c3)c(C)s2)n1	i	?	?	10µM*	i	8.2µM*
O=C(NC(=S)Nc1ccc(NC(=O)c2cccs2)cc1)c1ccco1	i	-1.5%	-15.6%	-23.6%	i	19.5%
O=C1NC[C@H](c2ccccc2)OC(=O)[C@@H](Cc2ccc(F)cc2)CC/C=C/C[C@@H]1CC(=O)N(CCO)Cc1ccccc1	i	-2.4%	-25.5%	·	?	?
COc1ccccc1CCn1cnc(C)c1CC(C)C	i	·	?	?	?	·
CC(O)(c1cccc(F)c1)c1nc(-c2cnc3ccccc3c2)cs1 (stereo not given)	?	·	14.6µM*	?	i	·
COc1ccc(-c2nnn(CC(=O)N(C3CCCC3)C(C)C(=O)NC3CCCC3)n2)cc1OC (stereo not given)	i	-1.1%	5.9%	5.6%	i	1.1%
CCC1(c2ccc(F)cc2)NC(=O)N(CC(=O)Nc2ccc(N3CCCCC3)cc2)C1=O (stereo not given)	23.1µM*	0.6%	-6.8%	-6.0%	i	0.7%
CC1(C)Cc2c(ccc3ccccc23)C2=C(C(=O)N3CCCC3)C(=O)C(=O)N21	i	4.5%	4.2%	-16.2%	i	20.6µM*
CC(C)CNC(=O)C(=O)Nc1c2c(nn1-c1ccccc1)CS(=O)(=O)C2	i	·	·	·	i	·
CCc1cc2c(NCc3ccco3)ncnc2s1	20.6µM*	5.8%	-13.5%	-19.5%	11.6µM*	2.2%
CCn1cc(C(=O)N2CCN(c3ccc(F)cc3)CC2)c2cc(OC)c(OC)cc2c1=O	i	?	-1.9%	-2.0%	i	0.0%
CC(=O)CSc1nc(N)c(C#N)c(-c2cccs2)c1C#N	18.4µM*	0.3%	-24.0%	?	i	?
O=C(Nc1cccc2ccccc12)c1cnn2c1NC(=C1CC1)C=C2C(F)F	i	·	·	·	i	·
Cc1ccc2oc(-c3cccc(NC(=O)c4cc(-n5cnnc5)ccc4Cl)c3)nc2c1	i	?	?	?	i	8.2µM*
CCn1c(SCC(O)c2ccccc2)nnc1-c1ccccc1 (stereo not given)	i	0.1%	6.3%	-1.9%	i	15.5%
SMILES	KB-V1 cytotox	SW480 rereplic	HT1080NT lethal	HT1080 IDH1KD tx	KB-3-1 tox	MCF10A rereplic
Oc1ccccc1C1=NN(c2ccccc2)C(c2ccc(F)cc2)C1 (stereo not given)	i	?	-8.7%	-5.7%	i	?
Cc1ccc(S(=O)(=O)Nc2cc(=O)[nH]c(SCc3ccc(Cl)cc3)n2)cc1	i	-71.1%	-1.8%	-12.0%	i	18.4µM*
Cc1ccc2oc(-c3cccc(NC(=O)Cc4cccs4)c3)nc2c1	i	1.8%	-3.5%	-1.3%	i	14.6µM*
Cc1cc(NS(=O)(=O)c2ccc(NC(=S)NC(=O)c3cccnc3)cc2)no1	i	3.26µM*	12.5%	11.3%	i	-8.5%
CCOC(=O)[C@H]1[C@H]2COc3ccc(C)cc3[C@@H]2N2C(=O)CN(Cc3ccccc3)C(=O)[C@@]12C	i	-3.8%	9.3%	7.7%	i	13.5%
COCCCn1c(=N)c(S(=O)(=O)c2ccccc2)cc2c(=O)n3cccc(C)c3nc21	?	·	·	·	i	·
O=C(Nc1ccccc1)C1=C(c2ccccc2)S(=O)(=O)CCS1(=O)=O	i	1.3µM*	23.1µM*	3.26µM*	?	?
CCOCCCNC(=O)C(NC(=O)c1ccc2c(c1)OCO2)c1ccc(Cl)cc1 (stereo not given)	i	-6.1%	0.5%	3.5%	i	1.0%
CCN(CC)C(=O)CN1CCC(n2c(C)nc3cc(C(F)(F)F)ccc32)CC1	i	-10.8%	2.1%	5.3%	i	3.8%
COc1ccc(OC)c(/C=N\NC(=O)c2ccc(-c3ccccc3)cc2)c1	i	0.9%	3.5%	14.9%	i	?
O=C1CCc2cc(NS(=O)(=O)c3ccc(Br)cc3)cc3c2N1CC3	i	-0.2%	-12.2%	6.4%	i	2.5%
CCCc1ccc(O)c(N=Cc2cc(Br)cc(OCC)c2O)c1	i	?	?	23.1µM*	i	?
Fc1ccc(CNC(=S)Nc2cccc(Cl)c2)cc1	i	4.7%	?	-26.4%	i	16.4µM*
COc1ccccc1N(O)C1CC(=O)N(c2ccc(Br)cc2)C1=O (stereo not given)	i	4.9%	-3.8%	-13.1%	i	?
CN(Cc1ccc(Cl)c(Cl)c1)C(c1cc2ccccc2o1)c1nnnn1C(C)(C)C (stereo not given)	14.6µM*	·	-17.8%	?	?	·
CCn1cnc2c1c(=O)n(Cc1cccc(Br)c1)c(=O)n2Cc1ccccc1	18.4µM*	3.4%	?	-25.8%	?	13.3%
Cc1cccc(C)c1NC(=S)Nc1ccccc1C(=O)NCc1ccco1	i	1.9%	7.1%	4.9%	i	0.1%
Cc1cn(C2OC(COC(=O)c3ccccc3)C(OC(=O)c3ccccc3)C2OC(=O)c2ccccc2)c(=O)[nH]c1=O (stereo not given)	?	?	-29.5%	?	i	?
CCCCCNC(=O)C(c1cccc2ccccc12)n1c(=O)c(-c2ccccc2)nc2ccccc21 (stereo not given)	i	·	1.1%	7.7%	i	·

Screening results deposited in PubChem BioAssay by National Center for Advancing Translational Sciences (NCATS).
